Results on 13 molecules are retold here after ChEMBL document CHEMBL2218924, “A broad activity screen in support of a chemogenomic map for kinase signalling research and drug discovery” (Biochem J, 2013).

In assay [1] the target is T1, CDK3/cyclin E (Homo sapiens) (UniProt P24864+O96020+Q00526). The conditions noted are these: at 1 µM.
Assay [2] addresses T1, CDK3/cyclin E (Homo sapiens). Conditions: at 10 µM.
In assay [3] the target is T2, Cyclin-dependent kinase 5/CDK5 activator 1 (Homo sapiens) (UniProt Q00535+Q15078). The conditions noted are these: at 1 µM.
Assay [4] deals with T2, Cyclin-dependent kinase 5/CDK5 activator 1 (Homo sapiens). Conditions: at 10 µM.
For assay [5] the target is unchanged. The conditions noted are these: at 1 µM. The source holds these as a separate data set.
Assay [6] has the same target. The conditions noted are these: at 10 µM. This is another data set of the same source.
The target of assay [7] is T3, CDK6/cyclin D3 (Homo sapiens) (UniProt P30281+Q00534). The conditions noted are these: at 1 µM.
For assay [8], the target named is T3, CDK6/cyclin D3 (Homo sapiens). The conditions noted are these: at 10 µM.
Assay [9] has as its target T4, Cyclin-dependent kinase 7/ cyclin H (Homo sapiens) (UniProt P51946+P50613). The conditions noted are these: at 1 µM.
Assay [10] concerns the target T4, Cyclin-dependent kinase 7/ cyclin H (Homo sapiens). The conditions noted are these: at 10 µM.
Assay [11] has as its target T5, CDK9/cyclin T1 (Homo sapiens) (UniProt O60563+P50750). Conditions: at 1 µM.
For assay [12], the target named is T5, CDK9/cyclin T1 (Homo sapiens). The conditions noted are these: at 10 µM.
The target of assay [13] is T6, Serine/threonine-protein kinase Chk1 (Homo sapiens) (UniProt O14757).
T6 sequence (whole entry): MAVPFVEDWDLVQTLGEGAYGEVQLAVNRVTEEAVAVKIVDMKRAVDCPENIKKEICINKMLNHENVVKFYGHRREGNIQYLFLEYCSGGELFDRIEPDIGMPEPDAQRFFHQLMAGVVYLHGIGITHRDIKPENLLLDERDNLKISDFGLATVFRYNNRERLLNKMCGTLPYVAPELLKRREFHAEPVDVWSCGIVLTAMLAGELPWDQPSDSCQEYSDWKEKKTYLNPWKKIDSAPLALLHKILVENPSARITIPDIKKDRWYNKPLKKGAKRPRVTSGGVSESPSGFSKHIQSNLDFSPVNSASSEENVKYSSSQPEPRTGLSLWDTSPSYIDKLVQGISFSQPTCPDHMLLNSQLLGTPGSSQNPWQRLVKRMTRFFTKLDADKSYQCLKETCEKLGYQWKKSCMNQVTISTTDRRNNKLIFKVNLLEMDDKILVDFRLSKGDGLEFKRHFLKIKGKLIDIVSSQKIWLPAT
The conditions noted are these: at 1 µM.

Assay [14] has as its target T6, Serine/threonine-protein kinase Chk1 (Homo sapiens). Conditions: at 10 µM.
The target of assay [15] is Serine/threonine-protein kinase Chk2 (Homo sapiens) (UniProt O96017). The conditions noted are these: at 1 µM.
For assay [16] the target is unchanged. Conditions: at 10 µM.
The target in assay [17] is Casein kinase I isoform gamma-1 (Homo sapiens) (UniProt Q9HCP0). Conditions: at 1 µM.
For assay [18] the target is unchanged. Conditions: at 10 µM.
Assay [19] addresses Casein kinase I isoform delta (Homo sapiens) (UniProt P48730). Conditions: at 1 µM.
The target is the same in assay [20]. The conditions noted are these: at 10 µM.

SMILES strings stand for the structures.

Casein kinase I isoform gamma-1 (Homo sapiens), sequence (Q9HCP0 whole entry, looked up, canonical isoform): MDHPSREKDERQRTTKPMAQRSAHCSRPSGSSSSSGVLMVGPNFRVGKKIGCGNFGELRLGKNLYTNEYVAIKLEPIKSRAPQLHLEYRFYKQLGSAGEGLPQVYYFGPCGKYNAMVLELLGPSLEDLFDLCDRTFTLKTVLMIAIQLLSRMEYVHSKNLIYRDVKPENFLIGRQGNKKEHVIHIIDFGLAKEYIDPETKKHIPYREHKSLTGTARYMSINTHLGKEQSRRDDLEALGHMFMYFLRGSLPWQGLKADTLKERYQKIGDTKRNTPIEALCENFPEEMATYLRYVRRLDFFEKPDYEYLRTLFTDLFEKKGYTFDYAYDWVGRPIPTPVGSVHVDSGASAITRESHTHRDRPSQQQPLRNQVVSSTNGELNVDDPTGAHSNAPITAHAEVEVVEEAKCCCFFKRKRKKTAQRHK
Serine/threonine-protein kinase Chk2 (Homo sapiens), sequence (O96017 whole entry): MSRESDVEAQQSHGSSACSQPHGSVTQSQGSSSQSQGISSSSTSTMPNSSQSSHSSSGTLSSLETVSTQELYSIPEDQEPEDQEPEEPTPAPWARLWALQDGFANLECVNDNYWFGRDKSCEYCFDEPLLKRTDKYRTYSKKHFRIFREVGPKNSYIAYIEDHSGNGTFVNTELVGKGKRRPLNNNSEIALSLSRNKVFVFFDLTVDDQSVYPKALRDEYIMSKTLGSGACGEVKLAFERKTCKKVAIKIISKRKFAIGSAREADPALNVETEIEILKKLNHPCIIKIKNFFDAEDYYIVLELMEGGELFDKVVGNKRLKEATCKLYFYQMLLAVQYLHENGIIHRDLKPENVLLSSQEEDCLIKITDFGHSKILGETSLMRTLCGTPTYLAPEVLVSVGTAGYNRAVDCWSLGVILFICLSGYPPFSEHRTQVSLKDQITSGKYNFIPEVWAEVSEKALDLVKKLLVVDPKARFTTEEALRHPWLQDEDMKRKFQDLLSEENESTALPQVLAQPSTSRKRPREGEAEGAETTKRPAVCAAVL
T1 sequence (O96020 whole entry, looked up): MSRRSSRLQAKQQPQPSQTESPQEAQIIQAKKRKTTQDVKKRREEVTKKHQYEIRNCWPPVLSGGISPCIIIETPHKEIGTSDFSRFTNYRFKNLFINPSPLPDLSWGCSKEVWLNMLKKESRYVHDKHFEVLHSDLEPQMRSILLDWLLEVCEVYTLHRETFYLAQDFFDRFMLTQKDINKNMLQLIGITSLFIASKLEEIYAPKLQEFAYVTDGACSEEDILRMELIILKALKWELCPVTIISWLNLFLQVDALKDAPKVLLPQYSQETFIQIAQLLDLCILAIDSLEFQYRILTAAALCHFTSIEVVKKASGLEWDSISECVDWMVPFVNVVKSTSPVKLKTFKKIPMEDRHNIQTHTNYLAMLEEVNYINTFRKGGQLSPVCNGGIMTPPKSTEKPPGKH
T1 sequence (P24864 whole entry, looked up): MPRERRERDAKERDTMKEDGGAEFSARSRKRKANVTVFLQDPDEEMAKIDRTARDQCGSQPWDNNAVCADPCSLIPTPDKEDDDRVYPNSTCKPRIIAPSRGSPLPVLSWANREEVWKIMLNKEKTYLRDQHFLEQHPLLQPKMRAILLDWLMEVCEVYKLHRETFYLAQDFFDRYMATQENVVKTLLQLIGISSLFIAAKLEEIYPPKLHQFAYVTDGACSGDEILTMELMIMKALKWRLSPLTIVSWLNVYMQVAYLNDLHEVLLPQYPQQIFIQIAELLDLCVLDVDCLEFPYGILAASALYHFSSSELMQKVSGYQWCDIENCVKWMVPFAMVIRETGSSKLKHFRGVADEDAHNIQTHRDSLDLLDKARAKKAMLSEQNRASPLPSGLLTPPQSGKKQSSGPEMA
T1 sequence (Q00526 whole entry, looked up): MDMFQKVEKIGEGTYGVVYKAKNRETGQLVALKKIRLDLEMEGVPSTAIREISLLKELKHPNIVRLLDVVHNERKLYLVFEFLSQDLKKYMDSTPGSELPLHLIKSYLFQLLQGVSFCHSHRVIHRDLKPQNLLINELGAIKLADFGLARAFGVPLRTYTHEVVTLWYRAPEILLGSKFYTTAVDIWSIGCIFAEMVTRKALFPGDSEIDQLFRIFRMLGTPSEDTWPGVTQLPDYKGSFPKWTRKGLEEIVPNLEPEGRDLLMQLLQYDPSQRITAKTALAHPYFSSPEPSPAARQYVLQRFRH
Casein kinase I isoform delta (Homo sapiens), sequence (P48730 whole entry, looked up, canonical isoform): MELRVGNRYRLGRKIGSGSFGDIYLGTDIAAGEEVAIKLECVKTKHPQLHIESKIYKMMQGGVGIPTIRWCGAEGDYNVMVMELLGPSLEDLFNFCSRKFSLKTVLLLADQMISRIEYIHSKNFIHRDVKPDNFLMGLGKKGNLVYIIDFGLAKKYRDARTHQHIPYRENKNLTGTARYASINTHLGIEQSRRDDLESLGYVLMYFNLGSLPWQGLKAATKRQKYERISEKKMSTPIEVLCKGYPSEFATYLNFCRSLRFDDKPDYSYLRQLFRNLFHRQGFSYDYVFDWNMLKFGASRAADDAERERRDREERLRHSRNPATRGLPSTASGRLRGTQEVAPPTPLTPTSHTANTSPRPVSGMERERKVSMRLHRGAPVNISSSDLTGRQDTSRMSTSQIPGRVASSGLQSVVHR

Take `O=C1NC(=O)c2cc(Nc3ccc(F)cc3)c(Nc3ccc(F)cc3)cc21`: the residual activity worked out at 86% in assay [1]; 66% in assay [2]; 112% in assay [3]; 49% in assay [4]; 81% in assay [5]; 60% in assay [6]. Moreover, the residual activity in assay [7] was 98%; in assay [8] it was 86%; in [9] it was 78%; in assay [10], 112%; in [11], 100%; in assay [12], 88%. The residual activity in assay [13] worked out at 85%; in assay [14], 103%; in [15] it was 84%; in assay [16], 77%; in [17] it was 86%; in assay [18], 68%. For the same molecule, the results for the residual activity in assay [19] and in assay [20] were 84% and 45%, respectively.
Turning to `COc1cc2ncnc(Nc3ccc(NC(=O)c4ccccc4)cc3)c2cc1OC`, the residual activity in assay [1] came to 107%; in assay [2] it was 97%; in assay [3], 105%; in assay [4], 99%; in [5] it was 101%; in assay [6] it was 101%. In addition, the residual activity in assay [7] came out at 111%; in [8], 102%; in assay [9] it was 97%; in [10], 102%; in [11], 111%; in assay [12], 100%. Also, the residual activity in [13] came out at 97%; in [14], 99%; in assay [15], 34%; in [16] it was 8%; in assay [17], 92%; in [18], 78%. Further, the results for the residual activity in assay [19] and in assay [20] were 79% and 69%, respectively.
For `COc1cc2ncnc(Nc3ccc(O)c(Br)c3)c2cc1OC`, the residual activity in assay [1] was 84%; in assay [2] it was 71%; in [3], 84%; in assay [4] it was 51%; in assay [5], 98%; in assay [6], 67%. Besides, the residual activity in [7] is 87%; in assay [8], 86%; in [9], 81%; in assay [10], 78%; in assay [11] it was 91%; in assay [12], 41%. The residual activity stood at 80% in assay [13]; 70% in [14]; 46% in assay [15]; 11% in assay [16]; 90% in [17]; 41% in assay [18]. Besides, the results for the residual activity in [19] and in assay [20] were 81% and 38%, respectively.
Regarding `Oc1ccc(-c2nc(-c3ccc(F)cc3)c(-c3ccncc3)[nH]2)cc1`, the residual activity in assay [1] amounted to 109%; in assay [2] it was 93%; in assay [3], 105%; in assay [4], 91%; in assay [5], 127%; in assay [6], 99%. Besides, the residual activity in [7] is 123%; in [8], 109%; in assay [9] it was 104%; in [10], 102%; in assay [11] it was 94%; in assay [12], 65%. Moreover, the residual activity was determined as 103% in assay [13]; 92% in [14]; 89% in assay [15]; 68% in [16]; 82% in assay [17]; 59% in assay [18]. The results for the residual activity in assay [19] and in [20] were 7% and -1%, respectively.
On to `CCOc1cc2ncnc(Nc3cccc(Br)c3)c2cc1OCC`, for which the residual activity came to 103% in assay [1]; 87% in assay [2]; 105% in assay [3]; 97% in [4]; 95% in assay [5]; 81% in [6]. Also, the residual activity in assay [7] is 96%; in assay [8], 88%; in assay [9], 86%; in assay [10], 84%; in assay [11] it was 94%; in assay [12] it was 82%. The residual activity in [13] came out at 85%; in [14], 82%; in assay [15], 91%; in [16], 47%; in assay [17], 91%; in assay [18], 87%. The figures for the residual activity in assay [19] and in assay [20] were 84% and 51%, respectively.
With `COc1ccc(CNc2nc(N(CCO)CCO)nc3c2ncn3C(C)C)cc1`, the residual activity in assay [1] was 52%; in [2] it was 9%; in [3], 11%; in [4] it was 2%; in [5] it was 18%; in [6] it was 2%. Besides, the residual activity in [7] stood at 91%; in [8], 77%; in assay [9], 94%; in assay [10], 36%; in assay [11] it was 29%; in assay [12] it was 0%. The residual activity in [13] was 93%; in assay [14], 87%; in assay [15], 77%; in [16] it was 33%; in assay [17] it was 67%; in assay [18], 29%. In addition, the residual activity in [19] worked out at 40%; in assay [20], 6%.
For the molecule `Cn1cnc2cc3c(Nc4cccc(Br)c4)ncnc3cc21`, the residual activity in assay [1] is 102%; in assay [2], 81%; in assay [3], 96%; in assay [4], 104%; in assay [5], 98%; in [6], 90%. In addition, the residual activity in assay [7] came out at 99%; in [8], 92%; in assay [9] it was 84%; in [10], 102%; in assay [11], 108%; in assay [12], 93%. Besides, the residual activity in [13] was found to be 95%; in [14], 92%; in [15] it was 89%; in assay [16] it was 56%; in assay [17], 84%; in [18], 81%. The residual activity turned out to be 87% in assay [19] and 64% in assay [20].
`O=C1Nc2cc(Br)ccc2/C1=C1/Nc2ccccc2/C1=N\O`: the residual activity was 0% in assay [1]; 1% in assay [2]; 6% in assay [3]; 10% in assay [4]; 2% in [5]; 9% in [6]. Further, the residual activity was 40% in [7]; 5% in assay [8]; 34% in [9]; 13% in [10]; 32% in assay [11]; 42% in [12]. Besides, the residual activity is 45% in assay [13]; 19% in assay [14]; 18% in assay [15]; 3% in assay [16]; 64% in [17]; 73% in [18]. Further, the residual activity worked out at 51% in [19] and 17% in [20].
Regarding `CC(=O)c1ccc(N2CCOCC2)cc1O`, the residual activity came out at 106% in assay [1]; 83% in assay [2]; 86% in [3]; 74% in assay [4]; 95% in assay [5]; 84% in [6]. The residual activity turned out to be 99% in assay [7]; 89% in [8]; 91% in assay [9]; 97% in assay [10]; 85% in [11]; 74% in assay [12]. In addition, the residual activity in [13] stood at 96%; in [14], 93%; in [15] it was 94%; in [16] it was 91%; in [17] it was 97%; in [18], 97%. The residual activity in [19] was found to be 89%; in [20] it was 94%.
Take `C[C@@H](N)[C@H]1CC[C@H](C(=O)Nc2ccncc2)CC1`: the residual activity in assay [1] is 117%; in assay [2], 112%; in assay [3], 99%; in [4], 85%; in assay [5], 117%; in assay [6], 78%. Also, the residual activity came to 108% in assay [7]; 109% in assay [8]; 101% in assay [9]; 93% in assay [10]; 97% in assay [11]; 57% in assay [12]. The residual activity in assay [13] is 107%; in assay [14], 104%; in [15] it was 103%; in assay [16], 97%; in assay [17] it was 102%; in assay [18], 99%. The figures for the residual activity in assay [19] and in [20] were 103% and 110%, respectively.
`CC[n+]1c(/C=C/N(C)c2ccccc2)n(-c2ccccc2)c2ccc(-c3nc4ccccc4s3)cc21`: the residual activity was determined as 108% in assay [1]; 90% in assay [2]; 115% in [3]; 92% in assay [4]; 101% in [5]; 95% in assay [6]. Also, the residual activity in assay [7] was found to be 105%; in assay [8] it was 104%; in assay [9], 97%; in [10], 100%; in assay [11] it was 119%; in [12] it was 125%. Further, the residual activity is 94% in assay [13]; 83% in [14]; 92% in assay [15]; 80% in assay [16]; 84% in assay [17]; 100% in assay [18]. For the same molecule, the residual activity in [19] was 87%; in assay [20], 93%.
For the molecule `CNc1cc2c(Nc3cccc(Br)c3)ncnc2cn1`, the residual activity came to 88% in assay [1]; 83% in [2]; 98% in assay [3]; 110% in [4]; 79% in assay [5]; 89% in assay [6]. Moreover, the residual activity in [7] stood at 94%; in assay [8], 81%; in [9], 87%; in assay [10], 74%; in [11] it was 86%; in assay [12], 86%. In addition, the residual activity is 88% in assay [13]; 77% in assay [14]; 97% in assay [15]; 56% in assay [16]; 101% in assay [17]; 69% in [18]. Also, the figures for the residual activity in assay [19] and in assay [20] were 111% and 90%, respectively.
With `CCC(=O)Nc1ccc2ncnc(Nc3cccc(Br)c3)c2c1`, the residual activity in assay [1] is 101%; in assay [2] it was 78%; in assay [3], 102%; in assay [4], 113%; in [5] it was 79%; in [6], 101%. Besides, the residual activity was determined as 84% in [7]; 81% in assay [8]; 86% in assay [9]; 95% in assay [10]; 102% in [11]; 86% in assay [12]. Also, the residual activity in assay [13] came out at 85%; in [14], 87%; in assay [15], 95%; in assay [16] it was 87%; in [17], 87%; in [18], 95%. Besides, the values for the residual activity in [19] and in assay [20] were 97% and 100%, respectively.
